# Assay results as given in PubChem BioAssay AID2384 (Southern Research Specialized Biocontainment Screening …, 2010).
# About 1,100 (48%) of roughly 2,300 compounds were called active. So high a share suggests a set chosen from earlier hits. Some of the results follow. Potency and affinity values are given separately. Unmarked numbers belong to inactive results. How the calls were made is not given here.
# Assay: S. typhi counter-screen signal inhibition – fluorescence, 4 h, counter-screen for PhoP regulon inhibitor project, dose response (AID 2384)
# Details: S. typhi GFP reporter counter-screen; series mostly up to 150 µM; inhibition: at the top concentration
row,SMILES,inhibition
1,O=C(O)Cn1c(=O)c2c3c(sc2n(Cc2ccccc2F)c1=O)CCCC3,4.22%
2,Cc1cc(N2CCCCC2)c(F)cc1[N+](=O)[O-],1.62%
3,O=C1CCCC(=O)N1c1ccc(N2CCOCC2)c([N+](=O)[O-])c1,-18.8%
4,Cc1cnc(NC(=O)CN2C(=O)C3CC=CCC3C2=O)s1 (stereo unspecified),9.52%
5,O=C(Nc1ccccc1)c1ccc2nsnc2c1,-11.4%
6,Cc1ccccc1N1C(N)=NC(N)=NC1(C)C,-17.2%
7,COC(=O)C(NC(C)=O)(Nc1nc2c(s1)CCCC2)C(F)(F)F (stereo unspecified),-34.8%
8,CCOC(=O)CSc1nc(-c2ccccc2)nc2ccccc12,4.75%
9,Cc1[nH]c2ccccc2c1/C=C/c1nc2ccccc2c(=O)[nH]1,-58.7%
10,O=S(=O)(c1ccccc1)c1nc(-c2cccs2)oc1NCC1CCCO1 (stereo unspecified),1.69%
11,COc1ccc(Cn2c(=N)c(C(=O)NCC3CCCO3)cc3c(=O)n4ccccc4nc32)cc1 (stereo unspecified),14.7%
12,COc1ccc(Nc2nnc(SCC3CCCO3)s2)cc1 (stereo unspecified),-2.81%
13,COc1ccccc1Nc1nc(NCC2CCCO2)c2ccccc2n1 (stereo unspecified),-17.3%
14,c1ccc2oc(-c3csc(NCC4CCCO4)n3)cc2c1 (stereo unspecified),14.7%
15,COc1ccc(CCn2c(=N)c(C(=O)NCC3CCCO3)cc3c(=O)n4ccccc4nc32)cc1 (stereo unspecified),-24.6%
16,CC(=O)c1cccc(CN2CCN(C3CCCC3)C(CCO)C2)c1 (stereo unspecified),-25.6%
17,CCCC1(c2ccccc2)NC(=O)N(CC(=O)Nc2ccccc2C(F)(F)F)C1=O (stereo unspecified),-9.26%
18,Cc1cccn2c(=O)c3cc(C(=O)NCC4CCCO4)c(=N)n(C4CCCC4)c3nc12 (stereo unspecified),6.06%
19,O=C(NCC1CCCO1)c1cc2ccccc2oc1=O (stereo unspecified),-11.7%
20,Cc1oc2nc(SCCCC(=O)NCCCO)nc(N)c2c1C,12%
21,Cc1c(C(=O)O)c(-c2ccccc2)nn1-c1ccccc1,27.3%
22,CCN(CC)C(=O)CNC(=O)Cc1ccc(Cl)cc1,2.3%
23,O=C1c2ccccc2C(=O)N1CCCP(=O)(O)CCc1ccccc1,-32.8%
24,COc1ccc(N2CCN(C(CNC(=O)c3ccc4c(c3)OCO4)c3ccco3)CC2)cc1 (stereo unspecified),6.52%

row,SMILES,inhibition
1,COc1ccc(/C=N/NC(=O)c2ccc3c(c2)OCO3)cc1,32.6%
2,O=C(N/N=C\c1ccc(F)cc1)c1ccc(F)cc1,6.55%
3,CCCCN1/C(=C/c2cccc[n+]2C)Sc2cc(NC(C)=O)ccc21,12.8%
4,O=C(CSc1nc2ccccc2o1)c1cc2ccccc2oc1=O,-0.48%
5,CC(Sc1nc2ccccc2o1)C(=O)O (stereo unspecified),20%
6,Cc1c(CC(=O)N2CCC(C(N)=O)CC2)c(=O)oc2cc3c(cc12)CCC1(CCCCC1)O3,6.85%
7,O=C(/C=C/c1c(F)cccc1Cl)N1CCOCC1,20.2%
8,Cc1cc(N/N=C/c2ccc(F)cc2)nc(NCc2ccccc2)n1,15.9%
9,COc1ccc2nc(Nc3ccccc3)sc2c1,39.4%
10,CC1CCN(C(=O)COc2ccc(Nc3ccccc3)cc2)CC1,-23.7%
11,O=C(Nc1ccc(N2CCOCC2)cc1)C1CCN(S(=O)(=O)c2ccccc2F)CC1,-25%
12,CCCCNC(=S)Nc1ccc([N+](=O)[O-])cc1,0.84%
13,CCn1cc(C(=O)NCc2ccc3c(c2)OCO3)c(=O)c2cc(F)c(N3CCN(C(=O)c4ccco4)CC3)cc21,39.6%
14,CCN(CC)S(=O)(=O)c1ccc2c(c1)c(C(=O)O)cn2C,9.26%
15,CCn1cc(C(=O)N[C@@H](C)C(=O)OC)c(=O)c2cc3c(cc21)OCO3,17.9%
16,O=C(c1cc2c(s1)-c1ccccc1OC2)N1CCc2ccccc2C1,25.9%
17,Nc1c(-c2ccccc2)sc2ccc3ccccc3[n+]12,-9.75%
18,CN(Cc1ccccc1)S(=O)(=O)c1csc(C(N)=O)c1,4.18%
19,Cc1cccc(NC(=O)c2ccccc2Br)n1,-13%
20,Cc1ccc(C(C)C)c(OCCNC(=O)c2ccccc2O)c1,-21.1%
21,CN1C(=O)c2ccc(NC(=O)C3CCCCC3)cc2C1=O,10.3%
22,CC(=O)c1c(C)[nH]c(C(=O)OCC(=O)NCC(C)C)c1C,8.29%
23,Cc1ccc(NC(=S)NCc2cccs2)cc1,-16.3% [at 75 µM]
24,O=C(NCCc1ccncc1)Nc1ccc(Cl)c(Cl)c1,29.8%

row,SMILES,inhibition
1,O=C(O)CCSCc1ccccc1F,1.37%
2,Cc1cc2cc(CNC(=O)C(C)Oc3ccccc3)ccc2n1C (stereo unspecified),10.9%
3,COC(=O)c1cccc(C(=O)N2CCCC(CCC(=O)N(C)CCc3ccccn3)C2)c1 (stereo unspecified),-21.1%
4,Fc1ccc(NC(=S)NCc2ccccc2Cl)cc1,4.19%
5,COc1ccccc1CNC(=O)COC(=O)CCC(=O)c1cccs1,20.7%
6,COc1cccc(CNc2nn[nH]n2)c1OC,-1.43%
7,Cc1cc(=O)oc2cc(OCC(=O)NC3CCCC3)ccc12,-14.7%
8,CSc1cccc(NC(=O)/C=C/c2ccco2)c1,27.3%
9,COc1cccc(C(=O)Nc2cccc(SC)c2)c1,17.3%
10,CC(C)CCNC(=O)c1cc2c(s1)-c1ccccc1S(=O)(=O)C2,-18.7%
11,COC(=O)c1ccc(CSc2nc3ccccc3c(=O)n2-c2ccc(OC)c(OC)c2)o1,8.35%
12,Cc1[nH]nc2c1C1(CCC3(CC1)OCCO3)C(C#N)=C(N)O2,29%
13,Cc1ccsc1/C=N\NC(=O)c1ccc2c(c1)OCO2,29.4% [at 18.8 µM]
14,Cc1ccc2cc(-c3noc(C4CCCO4)n3)c(=O)[nH]c2c1 (stereo unspecified),38.1%
15,Cc1[nH]c(=O)[nH]c(=O)c1S(=O)(=O)N1CCCC(C(=O)NCc2ccc3c(c2)OCO3)C1 (stereo unspecified),-18.7%
16,CCc1cccc2c(C=C(C#N)C#N)cn(CC(=O)N3CCCCCC3)c12,-11.1%
17,N#Cc1c(/N=C/c2cccs2)sc2c1CCCCC2,-21.1%
18,Cc1nc(NC2=NCN(CCCN3CCOCC3)CN2)nc2c(C)cccc12,24.1%
19,COc1cccc(CNC(=O)C2CCN(S(=O)(=O)c3ccc(C)cc3)CC2)c1,-14.8%
20,COc1cccc(NC(=O)CN(C)C(C)C(=O)Nc2ccc(S(=O)(=O)N3CCOCC3)cc2)c1 (stereo unspecified),-0.15%
21,CC(C)Cc1c(O)nc(SCC(=O)Nc2ccc3c(c2)CCC3)[nH]c1=O,27.6%
22,Nc1nc(SCC(=O)Nc2ccc3c(c2)CCC3)n[nH]1,6.01%
23,N#CC(C(=O)C12CC3CC(CC(C3)C1)C2)c1nc2ccccc2[nH]1 (stereo unspecified),-2.5%
24,Cc1nn(-c2nc3ccccc3[nH]2)c(N)c1-c1ccccc1,17.9%

row,SMILES,inhibition
1,CC(=O)c1ccc(NC(=S)NC(NC(=O)c2ccco2)C(Cl)(Cl)Cl)cc1 (stereo unspecified),15.3%
2,CC(C)SCc1nc2ccccc2[nH]1,-16.5%
3,COc1cccc(CNS(=O)(=O)c2ccc3c(c2)NC(=O)CS3)c1,-0.3%
4,O=C(O)CC12CC3CC(C1)CC(n1ncc(NCC4CCCO4)c(Cl)c1=O)(C3)C2 (stereo unspecified),-22.1%
5,Cc1ccc(NC2=C(Cl)C(=O)OC2OC(=O)c2ccco2)c(C)c1 (stereo unspecified),-8.96%
6,O=C(NCc1nc2ccccc2[nH]1)c1ccc([N+](=O)[O-])cc1,37.4%
7,CN(C)C(CNc1ccc([N+](=O)[O-])cc1C#N)c1ccccc1 (stereo unspecified),32.1%
8,COc1ccc(C2=NN3C(C2)c2ccccc2OC3c2cccs2)cc1 (stereo unspecified),10.4%
9,CCS(=O)(=O)N1CCN(C2CCC(c3ccccc3)CC2)CC1 (stereo unspecified),24.4%
10,CNS(=O)(=O)c1cc(OC)ccc1OC,-5.88%
11,NC(=O)c1cc(C(=O)c2cccc(Cl)c2Cl)c[nH]1,29.6%
12,CCOC(=O)COn1c(=O)c(-c2cccs2)[n+]([O-])c2ccccc21,4.01%
13,CCOc1ccc(N2C(=O)S/C(=C\c3ccc(O)c(OC)c3)C2=O)cc1,-3.62%
14,c1ccn(-c2ccc(-c3ccn[nH]3)cc2)c1,-23.6%
15,CC(=O)Nc1nc(C)c(-c2csc(Nc3ccc(O)cc3)n2)s1,36.7%
16,CC(C)(C)n1nc2c(c1NC(=O)c1ccccc1)CS(=O)(=O)C2,15.3%
17,Cc1cc(NS(=O)(=O)c2ccc(Nc3nc(-c4sc(NC(=O)c5ccccc5)nc4C)cs3)cc2)no1,-13.7%
18,Cc1cc(C)c[n+](CC(=O)c2ccc(NC(=O)c3ccccc3)cc2)c1,29.9%
19,Clc1ccc(Cn2cc(Br)cn2)cc1Cl,12.1%
20,COC(=O)Cn1c(=O)c(C)nc2ccccc21,-6.54%
21,COCCn1nnnc1C(c1cccc(OC)c1OC)N1CCN(C2CCCCC2)CC1 (stereo unspecified),-15.4%
22,COc1cc2[nH]c(=O)n(Cc3ccc(C(=O)N4CCC(N5CCCCC5)CC4)cc3)c(=O)c2cc1OC,-16.4%
23,O=C1c2cccnc2C(=O)N1c1ccccc1-c1ccccc1,14.5%
24,O=C(c1cccs1)N1CCN(S(=O)(=O)c2ccccc2)CC1,11.9%

row,SMILES,inhibition
1,CC(C)(C)c1ccc(C(=O)NNC(=O)Cc2ccccc2)cc1,9.8%
2,CC(C)(C)n1nc2c(c1NC(=O)c1cccs1)CS(=O)C2 (stereo unspecified),5.52%
3,CCc1ccccc1NC(=S)N(Cc1cccc(C)c1)c1cccnc1,-8.36%
4,N=c1sc2c(n1Cc1ccccc1)CCCC2,25.6%
5,N#Cc1c(-c2ccccc2)ccn(Cc2cccc(Cl)c2)c1=O,0.97%
6,Nc1nc2n(n1)C(c1ccco1)CC(c1ccc(Cl)c(Cl)c1)N2 (stereo unspecified),-6.04%
7,Cc1ccc2nc3c(c(N)c2c1)CCN3C,22.2%
8,O=C(CSc1nnnn1C1CCCCC1)N1CCCC1,3.49%
9,Cc1cc(C)nc(NS(=O)(=O)c2ccc(N3C(=O)C4CC=C(Cl)CC4C3=O)cc2)n1 (stereo unspecified),-4.28%
10,COC(=O)Cc1ccc(NC(=S)NCc2ccc(Cl)cc2)cc1,-2.91%
11,CCOc1ccccc1NC(=O)Nc1ccncc1,-8.96%
12,Fc1cccc(NC(=S)NCc2ccc(Cl)cc2)c1,-6.29%
13,Cc1ccc(NC(=O)C(=O)NCc2ccncc2)cc1,-0.03%
14,O=S(=O)(Nc1ncccn1)c1ccc(NC(=S)Nc2ccc(Cl)cc2)cc1,-30.1%
15,CCNC(=S)Nc1cccc(S(=O)(=O)Nc2ccccc2OC)c1,8.49%
16,Cc1ccc(S(=O)(=O)N(Cc2n[nH]c(=S)n2-c2ccccc2)c2ccccc2)cc1,2.7%
17,CCN(C1CCCCC1)S(=O)(=O)c1ccc(OC)c(C)c1,15.5%
18,Cc1cnc(C(=O)Nc2nnc(C)s2)cn1,20.5%
19,O=C(O)C1Cc2ccccc2CN1S(=O)(=O)c1ccc2ccccc2c1 (stereo unspecified),-12.1%
20,CN1CCCN(S(=O)(=O)c2ccc3c(c2)OCCO3)CC1,-1.35%
